Compound activity as filed in PubChem BioAssay.
CIT2-GFP yeast: modulators of TOR pathway CIT2-GFP in S. cerevisiae. S. cerevisiae CIT2-GFP strain, flow cytometry, 3 h; 100 means same as DMSO wells. GFP response vs DMSO, % at 10 µM. 320,000 compounds, 0.065% hits;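 active means GFP response relative to DMSO above a set limit, near the screen mean plus 3 SD, cut at about 150% in these data; inconclusive means Fewer than 70 cells measured for a yeast strain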;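 further: ratio of well median GFP fluorescence to mean of DMSO wells on the plate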
MEP2 TOR yeast: alters MEP2-GFP fluorescence in TOR pathway yeast screen; GFP response vs DMSO, % at 10 µM; AID 2016; 330,000 compounds, 0.51% hits; S. cerevisiae MEP2-GFP strain, flow cytometry GFP, 3 h; 100% = DMSO control level;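 active means GFP response versus DMSO above a set limit, roughly screen mean plus 3 SD, cut at about 180% in these data; inconclusive means fewer than 70 cells counted for a yeast strain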;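 further: median GFP fluorescence of the barcode-gated MEP2-GFP cells per well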
RPL19A TOR yeast: alters RPL19A-GFP fluorescence in TOR pathway yeast screen. 330,000 compounds, 0.3% hits. S. cerevisiae RPL19A-GFP strain, flow cytometry, 3 h; active compounds read low. percent response vs DMSO, % at 10 µM;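 active means percent response vs DMSO below 50%; inconclusive means fewer than 70 events counted for the yeast strain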;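 further: median channel GFP fluorescence of the barcoded RPL19A-GFP strain; ratio of sample median GFP to plate DMSO average so 100% = DMSO; lower means less RPL19A-GFP as with rapamycin TOR inhibition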
AGP1-GFP MLPCN: yeast TOR pathway AGP1-GFP modulation; S. cerevisiae AGP1-GFP multiplex flow cytometry, 3 h; GFP as percent of DMSO wells; GFP response vs DMSO, % at 10 µM; 320,000 compounds, 0.02% hits; AID 2066;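 active means GFP response relative to DMSO above a set limit, near screen average plus 3 SD, cut at about 150% in these data; inconclusive means fewer than 70 cells counted for the yeast strain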;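 further: median GFP channel fluorescence of the gated AGP1 strain per well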
LAP4-GFP MLPCN: modulators of TOR pathway LAP4-GFP in S. cerevisiae; S. cerevisiae LAP4-GFP multiplex, flow cytometry GFP, 3 h; median GFP as percent of DMSO wells; GFP response vs DMSO, % at 10 µM; 320,000 compounds, 0.34% hits; AID 2023;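 active means GFP response vs DMSO above a set limit, about the screen mean plus 3 SD, cut at about 150% in these data; inconclusive means under 70 cell events counted for the yeast strain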
Numbers without * were called inactive; ? = inconclusive; / = no result shown; [ ] = dose if it differs, or a comment. Compounds with a hit are over-represented: about 0.89% of the library has one in this group of screens.

SMILES | CIT2-GFP yeast | MEP2 TOR yeast | RPL19A TOR yeast | AGP1-GFP MLPCN | LAP4-GFP MLPCN
Cc1cc(C(=O)Nc2ccc(S(=O)(=O)N3CCCC3)cc2)no1 | 99.1 | 103.5 | 103.5 | 102.6 | 103.8
O=S(=O)(c1ccc(N2CCOCC2)nc1)N(Cc1ccccn1)Cc1ccccn1 | ? | 395.1*[may fluoresce violet] | 97.4 | 22.0 | 78.6
Cc1noc(C)c1COc1cccc(C(=O)Nc2ccc(OCc3ccccc3)cc2)c1 | 103.8 | 103.1 | 109.2 | 108.2 | 97.7
NNC(=O)c1ccc(COc2ccc3c(c2)CCC3)cc1 | 76.2 | 114.9 | 99.6 | 107.5 | 116.6
O=C(NNC(=O)C1CCCCC1)C(=O)NC1CCCCC1 | 125.7 | 176.9* | 105.5 | 106.8 | 154.9*
COc1ccc(-c2cn(Cc3ccc4ccccc4c3)nn2)cc1 | 90.3 | 79.3 | 86.1 | 77.9 | 128.0
CN1Cc2sc(NC(=S)NC(=O)c3ccccc3)c(C#N)c2CC1(C)C | 161.4* | 156.6 | 106.2 | 110.3 | 154.9*
CCc1cc(=O)oc2c(CNCc3ccccc3F)c(O)c(Cl)cc12 | ? | 228.6*[may fluoresce violet] | 66.2 | ? | 87.7
N#Cc1ccc(CN2CCN(C(=O)c3cc(Cl)c4c(c3)OCCO4)CC2)cc1 | 94.3 | 100.5 | 98.8 | 102.3 | 108.6
COc1ccc(C2C3=C(CCCC3=O)N(CC(=O)O)C3=C2C(=O)CCC3)cc1Cl | 130.1 | 501.9* | 45.9* | 148.4 | 126.2
Cc1ccnc(NC(=O)c2ccc(Cl)c(NC(=O)CCc3ccccc3)c2)c1 | 93.0 | 94.8 | 93.8 | 94.4 | 101.6
Cc1cccc(C(=O)OCC(=O)c2cccc(Br)c2)c1O | 97.5 | 99.3 | 95.4 | 90.6 | 93.9
COC(=O)C(CC(C)C)NC(=O)CSc1nc(-c2ccccc2)c(C#N)c(=O)[nH]1 (stereo not given) | ? | 228.0*[may fluoresce violet] | 45.5*[may fluoresce violet] | ? | 80.4
CC(C)NC(=O)C(=O)NCC(c1ccc2c(c1)OCO2)N1CCOCC1 (stereo not given) | 91.1 | 91.8 | 94.8 | 102.4 | 97.9
CCOc1ccccc1NC(=O)c1ccc2c(c1)C(=O)N(C(C)(C)C)C2=O | 100.8 | 110.9 | 107.7 | 96.3 | 98.4
O=C(O)c1cccc(S(=O)(=O)NCCC(c2ccccc2)c2ccccc2)c1 | 89.5 | 100.2 | 99.5 | 98.8 | 101.1
COC(=O)c1cc(CNC(=O)Cc2ccsc2)ccc1OC | ? | 298.4*[may fluoresce violet] | 59.0 | 83.8 | 96.9
O=[N+]([O-])c1ccccc1-c1ccc(/C=N/n2cnnc2)o1 | 99.5 | 112.3 | 109.6 | 116.4 | 110.5
CCN(CC)CC(=O)Nc1cc(N(C)C)nc2ccccc12 | 89.6 | 94.2 | 94.0 | 99.2 | 104.2
CC1(C)CC(=O)C2=C(C1)N(c1ccccc1)C(N)=C(C#N)C2c1cccnc1 (stereo not given) | 96.3 | 105.3 | 99.5 | 105.9 | 104.2
Brc1cc2c(cc1Br)OCCOCCOCCOCCO2 | / | 100.2 | 92.9 | 96.9 | 96.8
COc1ccc(NC(=O)Nc2c(O)ccc3ccccc23)cc1 | ? | ? | 21.9*[may fluoresce violet] | ? | 95.9
CCN1CCN(C(c2ccc(C(F)(F)F)cc2)c2ccc3cccnc3c2O)CC1 (stereo not given) | 92.5 | 153.6 | 82.1 | 27.0 | 93.6
CCc1ccccc1OCc1nnc(N)s1 | 84.2 | 106.3 | 79.2 | 104.8 | 183.3*
COc1ccc(CCC(=O)NCCOc2ccccc2Cl)cc1 | ? | 185.5*[may fluoresce violet] | 27.9*[may fluoresce violet] | ? | 70.0
SMILES | CIT2-GFP yeast | MEP2 TOR yeast | RPL19A TOR yeast | AGP1-GFP MLPCN | LAP4-GFP MLPCN
Cc1cc(C)c2oc(C(=O)Nc3ccc(S(=O)(=O)N4CCCC(C)C4)cc3)cc(=O)c2c1 (stereo not given) | 102.8 | 103.4 | 102.8 | 97.3 | 89.6
CCCCNS(=O)(=O)c1ccc2nc(-c3cccnc3)cc(C(=O)NC3CC3)c2c1 | 100.4 | 104.0 | 102.2 | 102.9 | 95.0
Cc1cc(C)c2c(N)c3ccccc3nc2n1 | ? | 134.5 | 14.9*[may fluoresce violet] | 22.4 | 99.4
CCCOc1ccccc1-c1nc2c([nH]1)c(=O)[nH]c(=O)n2C | ? | 185.7*[may fluoresce violet] | 65.1 | 26.6 | 95.1
COc1ccc(C(=O)c2nccc3ccccc23)cc1 | 104.9 | 185.1* | 98.9 | 76.7 | 105.4
COc1ccccc1CC(=O)NNC(=O)c1ccco1 | 102.8 | 103.6 | 103.8 | 106.0 | 99.5
O=c1[nH]c2ccc(NS(=O)(=O)c3ccc([N+](=O)[O-])cc3)cc2[nH]1 | 102.2 | 98.1 | 94.9 | 99.2 | 97.2
Cc1cc(C)c(C(=O)N2CCCC(Nc3ccc(C)c(C)c3)C2)o1 (stereo not given) | 95.0 | 96.8 | 95.1 | 96.9 | 97.3
COc1ccccc1N1CCN(C(=O)c2cc(=O)c3c(C)cc(C)cc3o2)CC1 | ? | ? | 40.2*[may fluoresce violet] | ? | ?
CCc1c(C#N)c(SCCC(=O)Nc2cccc(OC)c2)nc2c1C(=O)CC(C)(C)C2 | ? | 220.7*[may fluoresce violet] | 95.4 | 100.4 | 91.7
O=C(NNC(=O)c1ccccc1Cl)c1cccnc1 | 107.1 | 107.4 | 106.7 | 98.8 | 96.7
CC1=CC(C)[C@H](/C=N/n2c(=O)[nH]c3c([nH]c4ccc(C)cc43)c2=O)C(C)C1 (stereo not given in full) | ? | 266.2*[may fluoresce violet] | 44.1*[may fluoresce violet] | ? | 72.6
COCCNC(=O)Nc1ccc2c(c1)N(C)C(=O)c1ccccc1S2 | 102.2 | 107.0 | 94.7 | 98.1 | 101.1
CC(=O)Oc1ccc2c(=O)oc(-c3ccccc3)nc2c1 | ? | 190.0*[may fluoresce violet] | 44.2*[may fluoresce violet] | ? | 75.8
Cc1cc(C)nc(/N=C(\N)N2CCCCC2)n1 | 105.7 | 99.0 | 102.5 | 99.8 | 89.7
COC(=O)c1ccc(NC(=O)C23CCC(C)(C(=O)O2)C3(C)C)cc1 (stereo not given) | 96.0 | 95.2 | 96.6 | 107.9 | 150.3*
Cc1ccc(-n2c(=O)c3sccc3n(CC(=O)N3CCCC3)c2=O)cc1 | 92.3 | 90.9 | 91.8 | 90.5 | 91.9
N#CCCn1cc(CNC2CCC(O)CC2)c2ccccc21 (stereo not given) | ? | 244.8*[may fluoresce violet] | 45.6*[may fluoresce violet] | ? | 59.7
CCC(C)(C)NC(=O)C(c1cccs1)N(CC1CCCO1)C(=O)Cn1nnc2ccccc21 (stereo not given) | 97.1 | 195.0* | 95.2 | 96.8 | 87.3
CC(=O)Nc1ccc(C(=O)N2CC(=O)NC(=O)C2)cc1 | ? | 175.6*[may fluoresce violet] | 63.2 | 24.2 | 104.1
CC(NC(=O)CN(C)S(=O)(=O)c1ccc(Br)s1)c1ccccc1 (stereo not given) | ? | 257.4*[may fluoresce violet] | 57.1 | 14.1 | 80.3
Cc1ccc(Nc2c(-c3ccccn3)nc3ccc(C)cn23)cc1 | 104.0 | 233.1* | 48.5* | 27.4 | 132.7
CCN(CC)C(=O)C1=C(C)NC(=S)NC1c1cccs1 (stereo not given) | ? | 275.5*[may fluoresce violet] | 80.1 | 16.3 | 81.7
